From PubChem BioAssay
Values joined by “and” are separate entries in the source; they are usually repeats but may differ in a detail not shown here. Identical values can stand only once. For some assays here: Entries with a potency or affinity are not part of this list. Active and inactive are the calls of the source. Unless noted, the rule behind the calls is not given here.

Key:
[1] = test system: Hepatitis C virus NS3 helicase; assay: blockers of NS3h binding to ssDNA – biochemical, fluorescence polarization, LOPAC1280 library, primary screen (AID 687035; in the data active = inhibition above about 37%); settings: Purified HCV NS3 helicase, Cy5-dT15 ssDNA binding fluorescence polarization; stronger effect = higher value; concentration not given here
[2] = compounds altering Cy5-DNA-NS3h complex signal – biochemical, LOPAC1280, artefact control for HCV NS3 helicase inhibitor project (AID 687037); settings: Cy5-DNA-NS3h complex fluorescence interference counterscreen
[3] = Wnt pathway potentiators raising nuclear beta-catenin – imaging, WNT3A-conditioned medium, mouse C2C12, NPC library, primary screen (AID 1117326; in the data active = nuclear beta-catenin stimulation mostly above about 4.2%, no sharp cut-off; inactive = mostly below about 10%); settings: stronger effect = higher value
[4] = stimulators of insulin release from INS-1E, primary screen, cell-based, 5 mM glucose, NPC library (AID 1117329;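 active = compound raises insulin release from rat beta cells at 5 mM glucose, no numeric limit stated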); settings: rat INS-1E insulin secretion, at 10 µM, stronger effect = higher value
[5] = growth inhibition of GSK3B-pretreated HCT116 cells – cell-based, CellTiter-Glo, 0.2 to 20 µM (AID 1117336;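 active = compounds lowering colon cancer cell viability after pretreatment blocking the GSK3B kinase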); settings: HCT116 viability after GSK3B inhibitor, at 20 µM, stronger effect = higher value
[6] = inhibition of endothelial tube formation, primary screen, imaging, VEGF stimulated, CD31 staining, tube area, NPC library (AID 1117340;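 active = compound that reduces growth-factor-driven endothelial tube area in a mixed cell culture, no cutoff stated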); settings: VEGF-stimulated ADSC/ECFC co-culture, at 10 µM, stronger effect = higher value
[7] = GLP1 release stimulators, primary, NCI-H716, NPC library (AID 1117341;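 active = compound raises GLP1 secretion from the human gut endocrine cells, with no numeric limit stated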); settings: NCI-H716 cells, at 10 µM, stronger effect = higher value
[8] = HCT116 colon cancer cell growth inhibition, primary screen, CellTiter-Glo luminescence, NPC library (AID 1117342;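 active = compounds that lower survival of HCT116 colon cancer cells in the luminescence readout, no numeric limit stated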); settings: at 20 µM (top of the series)
[9] = reduced SW480 viability measured with CellTiter-Glo, NPC library, primary (AID 1117343;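 active = compounds that lower viability of the colon cancer cells in the luminescence readout, with no numeric limit stated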); settings: CellTiter-Glo luminescence; at 20 µM (top of the series)
[10] = NPC library primary testing for decreased DLD-1 cell viability via CellTiter-Glo (AID 1117346;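 active = compounds that lower survival of DLD-1 colon cancer cells in the luminescence readout, no cutoff given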); settings: DLD-1 viability, CellTiter-Glo luminescence; at 20 µM (top of the series)
[11] = biological target: 6-phosphogluconate dehydrogenase, decarboxylating (Homo sapiens) (UniProt P52209); assay: inhibition of human phosphogluconate dehydrogenase – biochemical, recombinant enzyme, NADPH absorbance, primary screen (AID 1159550;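 active = at least 20% inhibition of 6-phosphogluconate dehydrogenase activity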); settings: recombinant 6PGD, NADPH absorbance 341 nm; at 10 µM; stronger effect = higher value
Chain of 6-phosphogluconate dehydrogenase, decarboxylating (Homo sapiens) (P52209 whole entry, looked up): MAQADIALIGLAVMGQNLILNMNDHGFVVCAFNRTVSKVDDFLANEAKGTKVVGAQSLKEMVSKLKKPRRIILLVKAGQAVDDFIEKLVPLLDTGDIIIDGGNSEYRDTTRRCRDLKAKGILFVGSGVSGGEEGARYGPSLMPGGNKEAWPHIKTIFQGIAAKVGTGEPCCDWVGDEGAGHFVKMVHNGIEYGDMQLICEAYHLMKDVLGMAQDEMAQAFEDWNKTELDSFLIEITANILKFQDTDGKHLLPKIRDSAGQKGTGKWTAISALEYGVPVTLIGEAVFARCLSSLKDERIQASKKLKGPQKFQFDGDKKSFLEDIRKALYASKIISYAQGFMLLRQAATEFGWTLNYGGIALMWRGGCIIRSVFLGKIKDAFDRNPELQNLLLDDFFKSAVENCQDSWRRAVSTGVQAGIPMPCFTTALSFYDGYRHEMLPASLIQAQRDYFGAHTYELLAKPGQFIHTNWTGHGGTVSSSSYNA

[12] = P. berghei load reduction in hepatocytes – cell-based, HepG2, luciferase luminescence, HepG2 viability, primary screen (AID 624349; in the data active = parasite load remaining mostly below about 12%, no sharp cut-off; inactive = mostly above about 10%;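 note: 100% = mean of DMSO negative control wells on the same plate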); settings: P. berghei liver stage in HepG2, luciferase luminescence, concentration not given here; parasite load remaining: stronger effect = lower value; viability: measured here: HepG2 viability without parasites
[13] = biological target: Calcium-dependent protein kinase 1 (Plasmodium falciparum (isolate 3D7)) (UniProt P62344); assay: PfCDPK1 kinase inhibitors, biochemical, TCAMS library (AID 1159585; cut-off not given, nearly all actives have IC50 up to about 0.98 µM;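 note: inhibitors leave more ATP so luminescence rises with inhibition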); settings: recombinant PfCDPK1, Kinase-Glo ATP depletion luminescence
Chain of Calcium-dependent protein kinase 1 (Plasmodium falciparum (isolate 3D7)) (P62344 whole entry, looked up): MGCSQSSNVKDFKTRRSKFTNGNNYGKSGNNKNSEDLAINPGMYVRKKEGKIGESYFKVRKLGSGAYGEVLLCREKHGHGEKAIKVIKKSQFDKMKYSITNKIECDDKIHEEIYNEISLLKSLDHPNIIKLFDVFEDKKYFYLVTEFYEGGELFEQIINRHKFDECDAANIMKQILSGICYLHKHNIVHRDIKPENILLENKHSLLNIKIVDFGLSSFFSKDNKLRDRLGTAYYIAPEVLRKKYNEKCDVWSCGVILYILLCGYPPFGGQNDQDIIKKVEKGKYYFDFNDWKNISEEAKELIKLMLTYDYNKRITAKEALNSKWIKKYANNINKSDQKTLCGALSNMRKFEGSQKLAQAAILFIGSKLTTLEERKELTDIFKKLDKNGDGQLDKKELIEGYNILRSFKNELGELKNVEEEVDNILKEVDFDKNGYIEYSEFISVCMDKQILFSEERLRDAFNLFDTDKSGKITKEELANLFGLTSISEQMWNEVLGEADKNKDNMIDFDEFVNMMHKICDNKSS

[14] = biological target: Plasmodium falciparum protein kinase 6 (PK6, PF3D7_1337100) (UniProt Q8IDW1); assay: PfPK6 kinase inhibitors, biochemical, TCAMS library (AID 1159586); settings: recombinant PfPK6, Kinase-Glo ATP depletion luminescence
Chain of Plasmodium falciparum protein kinase 6 (PK6, PF3D7_1337100) (Q8IDW1 1-305): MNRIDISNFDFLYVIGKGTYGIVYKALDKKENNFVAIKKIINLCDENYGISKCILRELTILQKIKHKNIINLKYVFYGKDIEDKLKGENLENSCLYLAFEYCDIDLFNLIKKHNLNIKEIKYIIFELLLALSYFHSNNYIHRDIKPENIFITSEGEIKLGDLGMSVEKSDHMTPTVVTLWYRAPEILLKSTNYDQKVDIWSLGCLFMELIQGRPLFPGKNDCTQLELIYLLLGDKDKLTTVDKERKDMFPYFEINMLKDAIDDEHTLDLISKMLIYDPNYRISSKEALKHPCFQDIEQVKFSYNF

[15] = signal quenchers or enhancers, Cy5 substrate/SSB – biochemical, NIH Clinical Collection, E. coli SSB, artefact control for HCV NS3 helicase inhibitor project (AID 743268); settings: Cy5-oligo bound E. coli SSB, fluorescence interference
[16] = test system: Hepatitis C virus NS3 helicase; assay: blockers of NS3h binding to DNA – biochemical, fluorescence polarization, NIH Clinical Collection, primary screen (AID 743270); settings: NS3 helicase binding to Cy5-dT15 DNA, stronger effect = higher value, concentration not given here
[17] = biological target: Single-stranded DNA-binding protein (Escherichia coli (strain K12)) (UniProt P0AGE0); assay: SSB-ssDNA binding inhibitors – biochemical, fluorescence polarization, NIH Clinical Collection, counter-screen for HCV NS3 helicase inhibitor project (AID 743271; in the data active = inhibition above about 28%); settings: E. coli SSB-DNA binding, stronger effect = higher value, concentration not given here
[18] = compounds distorting NS3 helicase fluorescence signal – biochemical, NIH Clinical Collection, artefact control for HCV NS3 helicase inhibitor project (AID 743272); settings: fluorescence interference counterscreen, HCV NS3 helicase assay; stronger effect = lower value;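 note: HCV NS3 helicase with a Cy5 labelled single stranded DNA probe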
[19] = test system: Neuropilin-2 / VEGF-C interaction (human); assay: small molecules blocking Neuropilin-2/VEGF-C interaction – biochemical, microplate binding format, z-score (AID 743281); settings: microplate NRP2/VEGF-C binding assay; stronger effect = lower value

## O=C(O)c1cccnc1Nc1cccc(C(F)(F)F)c1
[1]
  inhibition: -1% (inactive)
[2]
  fluorescence ratio (interference): 0.9 (inactive)
[3]; at 10 µM
  nuclear beta-catenin stimulation: 1.4% (inactive)
[3]; stimulation, at 2 µM
  nuclear beta-catenin stimulation: 0.9%
[4]
  insulin secretion stimulation: -3.1% (inactive)
[5]
  viability decrease: 13% (inactive)
[6]
  tube area decrease: 12.7% (inactive)
[7]
  GLP1 secretion stimulation: 0.6% (inactive)
[8]
  inhibition of viability: -5.9% (inactive)
[9]
  viability decrease (inhibition): 60% (active)
[10]
  viability decrease (inhibition): 28.2% (inactive)
[11]
  inhibition: 12.6% (inactive)

## CN(C)CCCN1c2ccccc2Sc2ccccc21
[12]
  parasite load remaining: 72.2% (inactive) and 44.2% (inactive) and 20.3% (inactive)
  viability: 85.1% and 62.8% and 90.9%
[1]
  inhibition: -9% (inactive)
[2]
  fluorescence ratio (interference): 0.9 (inactive)
[3]; at 10 µM
  nuclear beta-catenin stimulation: 2.1% (inactive)
[3]; stimulation, at 2 µM
  nuclear beta-catenin stimulation: 1.6%
[4]
  insulin secretion stimulation: 14.5% (inactive)
[5]
  viability decrease: -76.1% (inactive)
[6]
  tube area decrease: 12.3% (inactive)
[7]
  GLP1 secretion stimulation: 9.2% (inactive)
[8]
  inhibition of viability: 39.3% (inactive)
[9]
  viability decrease (inhibition): 95.8% (active)
[10]
  viability decrease (inhibition): 14.3% (inactive)
[11]
  inhibition: 6.03% (inactive)

## CN(C)CCC=C1c2ccccc2C=Cc2ccccc21
[1]
  inhibition: -2% (inactive)
[2]
  fluorescence ratio (interference): 1 (inactive)
[3]; at 10 µM
  nuclear beta-catenin stimulation: -1.8% (inactive)
[3]; stimulation, at 2 µM
  nuclear beta-catenin stimulation: -0.8%
[4]
  insulin secretion stimulation: 15.2% (inactive)
[5]
  viability decrease: -81.6% (inactive)
[6]
  tube area decrease: 1.5% (inactive)
[7]
  GLP1 secretion stimulation: 7.9% (inactive)
[8]
  inhibition of viability: 27.1% (inactive)
[9]
  viability decrease (inhibition): 111% (active)
[10]
  viability decrease (inhibition): 7.5% (inactive)
[11]
  inhibition: -4.48% (inactive)

## CN1Cc2c(N)cccc2C(c2ccccc2)C1 (centres undefined)
[2]
  fluorescence ratio (interference): 1 (inactive)
[3]; at 10 µM
  nuclear beta-catenin stimulation: 3.1% (inactive)
[3]; stimulation, at 2 µM
  nuclear beta-catenin stimulation: 1.5%
[4]
  insulin secretion stimulation: 6.6% (inactive)
[5]
  viability decrease: -9.2% (inactive)
[6]
  tube area decrease: 3.2% (inactive)
[7]
  GLP1 secretion stimulation: 0.3% (inactive)
[8]
  inhibition of viability: 10% (inactive)
[9]
  viability decrease (inhibition): 25.6% (inactive)
[10]
  viability decrease (inhibition): 4.2% (inactive)
[11]
  inhibition: 5.71% (inactive)

## COc1ccc2[nH]cc(CCNC(C)=O)c2c1
[1]
  inhibition: -3% (inactive)
[2]
  fluorescence ratio (interference): 1 (inactive)
[3]; at 10 µM
  nuclear beta-catenin stimulation: 0.2% (inactive)
[3]; stimulation, at 2 µM
  nuclear beta-catenin stimulation: -0.2%
[4]
  insulin secretion stimulation: -2.5% (inactive)
[5]
  viability decrease: -6.45% (inactive)
[6]
  tube area decrease: -3.4% (inactive)
[7]
  GLP1 secretion stimulation: 4.5% (inactive)
[8]
  inhibition of viability: -6.9% (inactive)
[9]
  viability decrease (inhibition): 20.8% (inactive)
[10]
  viability decrease (inhibition): 7.55% (inactive)
[11]
  inhibition: 6.51% (inactive)

## NC[C@H](O)c1ccc(O)c(O)c1
[1]
  inhibition: -4% (inactive)
[2]
  fluorescence ratio (interference): 0.9 (inactive)
[3]; at 10 µM
  nuclear beta-catenin stimulation: -1.8% (inactive)
[3]; stimulation, at 2 µM
  nuclear beta-catenin stimulation: -1.5%
[4]
  insulin secretion stimulation: 0.1% (inactive)
[5]
  viability decrease: 31.8% (inactive)
[6]
  tube area decrease: -25.8% (inactive)
[7]
  GLP1 secretion stimulation: 3.6% (inactive)
[8]
  inhibition of viability: 2.5% (inactive)
[9]
  viability decrease (inhibition): 38.8% (inactive)
[10]
  viability decrease (inhibition): 8.6% (inactive)
[11]
  inhibition: 7.95% (inactive)

## NC(CO)C(=O)NNCc1ccc(O)c(O)c1O (centres undefined)
[1]
  inhibition: 1% (inactive)
[2]
  fluorescence ratio (interference): 1 (inactive)
[3]; at 10 µM
  nuclear beta-catenin stimulation: 13.1% (inactive)
[3]; stimulation, at 2 µM
  nuclear beta-catenin stimulation: 3.8%
[4]
  insulin secretion stimulation: 2.2% (inactive)
[5]
  viability decrease: 55.6% (active)
[6]
  tube area decrease: -12.6% (inactive)
[7]
  GLP1 secretion stimulation: 8.5% (inactive)
[8]
  inhibition of viability: 84.4% (active)
[9]
  viability decrease (inhibition): 145% (active)
[10]
  viability decrease (inhibition): 103% (active)
[11]
  inhibition: -10.3% (inactive)

## O=C(c1ccc(F)cc1)C1CCN(CCn2c(=O)[nH]c3ccccc3c2=O)CC1
[1]
  inhibition: 2% (inactive)
[2]
  fluorescence ratio (interference): 1 (inactive)
[3]; at 10 µM
  nuclear beta-catenin stimulation: 0.6% (inactive)
[3]; stimulation, at 2 µM
  nuclear beta-catenin stimulation: -1.2%
[4]
  insulin secretion stimulation: 2.5% (inactive)
[5]
  viability decrease: 19.4% (inactive)
[6]
  tube area decrease: -2.2% (active)
[7]
  GLP1 secretion stimulation: 2.6% (inactive)
[8]
  inhibition of viability: 52.6% (active)
[9]
  viability decrease (inhibition): 19.5% (inactive)
[10]
  viability decrease (inhibition): 16.9% (inactive)
[11]
  inhibition: 8.02% (inactive)

## O=C(Nc1cccc(C2=NCCN2)c1)Nc1cccc(C2=NCCN2)c1
[3]; at 10 µM
  nuclear beta-catenin stimulation: 1.5% (inactive)
[3]; stimulation, at 2 µM
  nuclear beta-catenin stimulation: 4.9%
[4]
  insulin secretion stimulation: 0.05% (inactive)
[5]
  viability decrease: 72.2% (active)
[6]
  tube area decrease: -57.4% (inactive)
[7]
  GLP1 secretion stimulation: -1% (inactive)
[8]
  inhibition of viability: 70.7% (active)
[9]
  viability decrease (inhibition): 52.2% (active)
[10]
  viability decrease (inhibition): 60.8% (active)
[13]
  outcome: inactive
[14]
  outcome: inactive

## CN1CCN(CCCN2c3ccccc3Sc3ccc(Cl)cc32)CC1
[1]
  inhibition: -3% (inactive)
[2]
  fluorescence ratio (interference): 1 (inactive)
[15]
  fluorescence ratio: 0.78 (active)
[16]
  inhibition: -1.19% (inactive)
[17]
  inhibition: 9.14% (inactive)
[18]
  fluorescence ratio: 0.71 (active)
[19]
  z-score: 0.742 (inactive)
[3]; at 10 µM
  nuclear beta-catenin stimulation: 19.8% (inactive)
[3]; stimulation, at 2 µM
  nuclear beta-catenin stimulation: 0.2%
[4]
  insulin secretion stimulation: 3.6% (inactive)
[5]
  viability decrease: 13% (inactive)
[6]
  tube area decrease: 47.3% (active)
[7]
  GLP1 secretion stimulation: 17.2% (inactive)
[8]
  inhibition of viability: 86% (active)
[9]
  viability decrease (inhibition): 137% (active)
[10]
  viability decrease (inhibition): 94.4% (active)
[11]
  inhibition: 5.8% (inactive)

## C[C@](N)(Cc1ccc(O)c(O)c1)C(=O)O
[1]
  inhibition: -3% (inactive)
[2]
  fluorescence ratio (interference): 1 (inactive)
[3]; at 10 µM
  nuclear beta-catenin stimulation: 2.9% (inactive)
[3]; stimulation, at 2 µM
  nuclear beta-catenin stimulation: 1.2%
[4]
  insulin secretion stimulation: 1.8% (inactive)
[5]
  viability decrease: 17.5% (inactive)
[6]
  tube area decrease: 1.4% (inactive)
[7]
  GLP1 secretion stimulation: 0.4% (inactive)
[8]
  inhibition of viability: 5.03% (inactive)
[9]
  viability decrease (inhibition): -10% (inactive)
[10]
  viability decrease (inhibition): 0.1% (inactive)
[11]
  inhibition: -6.99% (inactive)

## NC/C=C/C(=O)O
[1]
  inhibition: -5% (inactive)
[2]
  fluorescence ratio (interference): 1 (inactive)
[3]; at 10 µM
  nuclear beta-catenin stimulation: 0.3% (inactive)
[3]; stimulation, at 2 µM
  nuclear beta-catenin stimulation: 1.6%
[4]
  insulin secretion stimulation: 1.5% (inactive)
[5]
  viability decrease: -42.3% (inactive)
[6]
  tube area decrease: -0.5% (inactive)
[7]
  GLP1 secretion stimulation: -2.6% (inactive)
[8]
  inhibition of viability: 3.67% (inactive)
[9]
  viability decrease (inhibition): 11.1% (inactive)
[10]
  viability decrease (inhibition): -6.3% (inactive)
[11]
  inhibition: 0.304% (inactive)
